Assay results reported in article PMC5540273 (PLoS ONE, 2017).
Like-named read-outs stand apart in the source and are kept apart here.

Key:
SgK110 = details: concentration: 1 μM, replicates: in singlicate; n = 1
TAK1 = system: T1, TAK1; details: concentration: 1 μM, replicates: in singlicate; n = 1
T1 construct: gene MAP3K7

TAOK1 = details: concentration: 1 μM, replicates: in singlicate; n = 1
TAOK2 = details: concentration: 1 μM, replicates: in singlicate; n = 1
TAOK3 = details: concentration: 1 μM, replicates: in singlicate; n = 1
TBK1 = details: concentration: 1 μM, replicates: in singlicate; n = 1
TEC = details: concentration: 1 μM, replicates: in singlicate; n = 1
TESK1 = details: concentration: 1 μM, replicates: in singlicate; n = 1
TGFBR1 = details: n = 1
TGFBR2 = details: concentration: 1 μM, replicates: in singlicate; n = 1
TIE1 = details: concentration: 1 μM, replicates: in singlicate; n = 1
TIE2 = system: T2, TIE2; details: concentration: 1 μM, replicates: in singlicate; n = 1
T2 construct: gene TEK

TLK1 = details: concentration: 1 μM, replicates: in singlicate; n = 1
TLK2 = details: concentration: 1 μM, replicates: in singlicate; n = 1
TNIK = details: concentration: 1 μM, replicates: in singlicate; n = 1
TNK1 = details: concentration: 1 μM, replicates: in singlicate; n = 1
TNK2 = details: concentration: 1 μM, replicates: in singlicate; n = 1
TNNI3K = details: concentration: 1 μM, replicates: in singlicate; n = 1
TRKA = system: T3, TRKA; details: concentration: 1 μM, replicates: in singlicate; n = 1
T3 construct: gene NTRK1

TRKB = details: concentration: 1 μM, replicates: in singlicate; n = 1
[1] = concentration: 1 μM, replicates: in singlicate
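Note: KINOMEscan kinase panel screen.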

NC(=O)c1sc(-n2cnc3ccccc32)cc1OCc1ccccc1F [GSK1024306]
%Inh (SgK110): 0% | %Inh (TAK1): 0% | %Inh (TAOK1): 0% | %Inh (TAOK2): 0% | %Inh (TAOK3): 0% | %Inh (TBK1): 0% | %Inh (TEC): 22% | %Inh (TESK1): 24% | %Inh (TGFBR1; [1]): 5% | %Inh (TGFBR2): 0% | %Inh (TIE1): 2% | %Inh (TIE2): 0% | %Inh (TLK1): 0% | %Inh (TLK2): 0% | %Inh (TNIK): 56% | %Inh (TNK1): 0% | %Inh (TNK2): 9% | %Inh (TNNI3K): 18% | %Inh (TRKA): 51% | %Inh (TRKB): 0%

Clc1ccc(-c2cc(-c3c[nH]nc3-c3ccccn3)ccn2)cc1 [GW681251]
%Inh (SgK110): 0% | %Inh (TAK1): 0% | %Inh (TAOK1): 0% | %Inh (TAOK2): 0% | %Inh (TAOK3): 0% | %Inh (TBK1): 0% | %Inh (TEC): 0% | %Inh (TESK1): 12% | %Inh (TGFBR1; 1 µM): 79% | %Inh (TGFBR2): 85% | %Inh (TIE1): 33% | %Inh (TIE2): 0% | %Inh (TLK1): 0% | %Inh (TLK2): 0% | %Inh (TNIK): 80% | %Inh (TNK1): 0% | %Inh (TNK2): 0% | %Inh (TNNI3K): 17% | %Inh (TRKA): 0% | %Inh (TRKB): 0%

COc1ccc(Nc2nccc(N3CCC(NC(=O)Nc4ccc5c(c4)OCO5)C3)n2)cc1 (centres unmarked) [GSK1379745]
%Inh (SgK110): 2% | %Inh (TAK1): 0% | %Inh (TAOK1): 0% | %Inh (TAOK2): 0% | %Inh (TAOK3): 0% | %Inh (TBK1): 18% | %Inh (TEC): 9% | %Inh (TESK1): 12% | %Inh (TGFBR1; [1]): 8% | %Inh (TGFBR2): 0% | %Inh (TIE1): 19% | %Inh (TIE2): 0% | %Inh (TLK1): 18% | %Inh (TLK2): 0% | %Inh (TNIK): 1% | %Inh (TNK1): 0% | %Inh (TNK2): 14% | %Inh (TNNI3K): 11% | %Inh (TRKA): 64% | %Inh (TRKB): 41%

O=C(CCO)NCCn1ccc2ncnc(Nc3ccc(Oc4cccc(C(F)(F)F)c4)c(Cl)c3)c21
%Inh (SgK110): 0% | %Inh (TAK1): 0% | %Inh (TAOK1): 0% | %Inh (TAOK2): 10% | %Inh (TAOK3): 0% | %Inh (TBK1): 16% | %Inh (TEC): 0% | %Inh (TESK1): 6% | %Inh (TGFBR1; [1]): 0% | %Inh (TGFBR2): 0% | %Inh (TIE1): 0% | %Inh (TIE2): 0% | %Inh (TLK1): 0% | %Inh (TLK2): 0% | %Inh (TNIK): 0% | %Inh (TNK1): 0% | %Inh (TNK2): 0% | %Inh (TNNI3K): 0% | %Inh (TRKA): 0% | %Inh (TRKB): 0%

CSc1ccc(NC2=C(c3ccccc3Cl)C(=O)NC2=O)cc1 [SB-342411]
%Inh (SgK110): 0% | %Inh (TAK1): 7% | %Inh (TAOK1): 0% | %Inh (TAOK2): 1% | %Inh (TAOK3): 0% | %Inh (TBK1): 27% | %Inh (TEC): 10% | %Inh (TESK1): 6% | %Inh (TGFBR1; [1]): 0% | %Inh (TGFBR2): 0% | %Inh (TIE1): 40% | %Inh (TIE2): 0% | %Inh (TLK1): 35% | %Inh (TLK2): 6% | %Inh (TNIK): 0% | %Inh (TNK1): 0% | %Inh (TNK2): 0% | %Inh (TNNI3K): 29% | %Inh (TRKA): 20% | %Inh (TRKB): 0%

COc1ccc(NC(=O)c2ccc(-c3cc(-c4nnc(C)o4)ccc3C)cc2)cc1 [GW595885]
%Inh (SgK110): 13% | %Inh (TAK1): 0% | %Inh (TAOK1): 0% | %Inh (TAOK2): 0% | %Inh (TAOK3): 0% | %Inh (TBK1): 0% | %Inh (TEC): 2% | %Inh (TESK1): 24% | %Inh (TGFBR1; [1]): 6% | %Inh (TGFBR2): 0% | %Inh (TIE1): 14% | %Inh (TIE2): 0% | %Inh (TLK1): 0% | %Inh (TLK2): 0% | %Inh (TNIK): 0% | %Inh (TNK1): 0% | %Inh (TNK2): 21% | %Inh (TNNI3K): 0% | %Inh (TRKA): 0% | %Inh (TRKB): 17%

COc1ccc(NC(=O)Nc2ccc(C)c(-c3ccc(C(=O)Nc4ccncc4)cc3)c2)cc1 [GSK1398475]
%Inh (SgK110): 0% | %Inh (TAK1): 0% | %Inh (TAOK1): 0% | %Inh (TAOK2): 0% | %Inh (TAOK3): 0% | %Inh (TBK1): 6% | %Inh (TEC): 3% | %Inh (TESK1): 19% | %Inh (TGFBR1; [1]): 3% | %Inh (TGFBR2): 0% | %Inh (TIE1): 0% | %Inh (TIE2): 0% | %Inh (TLK1): 19% | %Inh (TLK2): 0% | %Inh (TNIK): 0% | %Inh (TNK1): 0% | %Inh (TNK2): 17% | %Inh (TNNI3K): 17% | %Inh (TRKA): 0% | %Inh (TRKB): 0%

Cn1cc(-c2ccc3c(c2)CCN3C(=O)Cc2cccc(C(F)(F)F)c2)c2c(N)ncnc21 [GSK2606414]
%Inh (SgK110): 0% | %Inh (TAK1): 0% | %Inh (TAOK1): 4% | %Inh (TAOK2): 0% | %Inh (TAOK3): 3% | %Inh (TBK1): 9% | %Inh (TEC): 1% | %Inh (TESK1): 5% | %Inh (TGFBR1; [1]): 0% | %Inh (TGFBR2): 9% | %Inh (TIE1): 46% | %Inh (TIE2): 24% | %Inh (TLK1): 2% | %Inh (TLK2): 0% | %Inh (TNIK): 0% | %Inh (TNK1): 0% | %Inh (TNK2): 0% | %Inh (TNNI3K): 0% | %Inh (TRKA): 35% | %Inh (TRKB): 46%

Cl.O=S(=O)(c1cccc(F)c1)c1ccc(Nc2ncnc3cc(Br)sc23)cc1Cl [GSK306886]
%Inh (SgK110): 0% | %Inh (TAK1): 0% | %Inh (TAOK1): 0% | %Inh (TAOK2): 0% | %Inh (TAOK3): 0% | %Inh (TBK1): 9% | %Inh (TEC): 0% | %Inh (TESK1): 0% | %Inh (TGFBR1; [1]): 7% | %Inh (TGFBR2): 0% | %Inh (TIE1): 0% | %Inh (TIE2): 0% | %Inh (TLK1): 19% | %Inh (TLK2): 2% | %Inh (TNIK): 0% | %Inh (TNK1): 0% | %Inh (TNK2): 21% | %Inh (TNNI3K): 23% | %Inh (TRKA): 0% | %Inh (TRKB): 0%

COc1ccc(-c2oc3ncnc(N)c3c2-c2ccc(OC)cc2)cc1 [SB-589132]
%Inh (SgK110): 0% | %Inh (TAK1): 0% | %Inh (TAOK1): 0% | %Inh (TAOK2): 0% | %Inh (TAOK3): 0% | %Inh (TBK1): 0% | %Inh (TEC): 15% | %Inh (TESK1): 36% | %Inh (TGFBR1; [1]): 7% | %Inh (TGFBR2): 12% | %Inh (TIE1): 1% | %Inh (TIE2): 9% | %Inh (TLK1): 0% | %Inh (TLK2): 0% | %Inh (TNIK): 0% | %Inh (TNK1): 45% | %Inh (TNK2): 44% | %Inh (TNNI3K): 50% | %Inh (TRKA): 52% | %Inh (TRKB): 74%
